In the library only some 1.9% were active in any assay of this set; here they are far more common.
Abeta yeast res: A-beta toxicity reversal in yeast; yeast expressing A-beta42, growth rescue, OD600, 48 h; response scale: 0% DMSO, 100% iron-clioquinol control; AID 1347071; hit rate 0.063% among 410,000; Potency, µM (doses to about 46.1 µM), actives largely listed as activators; note: potency is the fitted concentration of half-maximal effect; nearly all actives have a fitted effect of over 55% in size
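Yeast growth medium received pinned compounds, then yeast cells expressing toxic A-beta were added; plates incubated at 30 C for 48 hr. Growth read as absorbance at 600 nm, normalized to DMSO and equimolar FeCl3 plus clioquinol controls.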
LDHA block: blocks human lactate dehydrogenase A | P00338 | purified LDHA, NADH/diaphorase-resazurin fluorescence; active compounds read low | hit rate 0.15% among 480,000 | activity change, % (values are at about 110 or 230 µM) | AID 1347041; in the data active = activity change below about -30%; inconclusive = mostly about -25% to -30%;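 note: plate controls were DMSO wells for no effect and wells without enzyme for full effect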
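LDH5 2 nM; NADH 0.06 mM, pyruvate 0.2 mM; 200 mM Tris pH 7.4, EDTA, Tween-20; 5 min RT. Detection: diaphorase 0.133 mg/mL + resazurin 37 µM, fluorescence ex540/em590 at 0 and 20 min; normalized to enzyme-free and DMSO wells.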
FUS suppressor: FUS proteinopathy suppression in yeast. S. cerevisiae FUS-expressing, growth rescue, OD600, 24 h. hit rate 0.24% among 390,000. Potency, µM (doses to about 76.6 µM), hits mostly activators. AID 1347120;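 note: potency is the fitted concentration of half-maximal effect; plate controls were DMSO vehicle for no effect and reference control for full effect; nearly all actives have a fitted effect of over 55% in size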
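Quantitative HTS measuring growth restoration of FUS-toxic yeast. Galactose-induced cells (OD 0.005) were exposed 24hr at 30C to compounds at several concentrations, then absorbance at 600 nm was recorded.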
aSyn rescue: rescues yeast growth from alpha-synuclein toxicity | hit rate 0.14% among 370,000 | Potency, µM (doses to about 46.1 µM), inactives show top-dose growth rescue (activation), most hits filed as activators | Yeast expressing alpha-synuclein, growth rescue, BacTiter-Glo, 24 h | AID 652106; note: potency is the fitted concentration of half-maximal effect; % of control where 0% means no effect; nearly all actives have a fitted effect of over 65% in size
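Screening used galactose-induced yeast with toxic alpha-synuclein levels, exposed to compound for 24 hr at 30 deg C. Cell growth, read with BacTiter-Glo luminescence, gave the measured signal.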
TDP43 rescue: rescues yeast growth from TDP-43 toxicity. Potency, µM (series often up to 46.1 µM), for the others: at the top dose growth rescue (activation), most hits filed as activators. TDP-43 expressing yeast growth rescue, BacTiter-Glo, 24 h. hit rate 1.8% among 410,000; note: potency is the fitted concentration of half-maximal effect; % of control where 0% means no effect; nearly all actives have a fitted effect of over 50% in size
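Luminescence from BacTiter-Glo reports growth of TDP-43-expressing yeast after 24 hr at 30 deg C with compound. Cells were raffinose-pregrown to mid-log, then seeded in galactose medium at OD600=0.02.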
PTHR1 agonist: activates the human parathyroid hormone receptor PTHR1. AID 743266. Potency, µM (series often up to 115 µM), without a hit: at the highest dose activation, most hits filed as activators. hit rate 0.075% among 410,000. HEK293 GP2 PTHR1 cells, GloSensor cAMP luminescence, 1 h; note: potency is the fitted concentration of half-maximal effect; nearly all actives have a fitted effect of over 55% in size
Target sequence (Q03431 whole entry, looked up): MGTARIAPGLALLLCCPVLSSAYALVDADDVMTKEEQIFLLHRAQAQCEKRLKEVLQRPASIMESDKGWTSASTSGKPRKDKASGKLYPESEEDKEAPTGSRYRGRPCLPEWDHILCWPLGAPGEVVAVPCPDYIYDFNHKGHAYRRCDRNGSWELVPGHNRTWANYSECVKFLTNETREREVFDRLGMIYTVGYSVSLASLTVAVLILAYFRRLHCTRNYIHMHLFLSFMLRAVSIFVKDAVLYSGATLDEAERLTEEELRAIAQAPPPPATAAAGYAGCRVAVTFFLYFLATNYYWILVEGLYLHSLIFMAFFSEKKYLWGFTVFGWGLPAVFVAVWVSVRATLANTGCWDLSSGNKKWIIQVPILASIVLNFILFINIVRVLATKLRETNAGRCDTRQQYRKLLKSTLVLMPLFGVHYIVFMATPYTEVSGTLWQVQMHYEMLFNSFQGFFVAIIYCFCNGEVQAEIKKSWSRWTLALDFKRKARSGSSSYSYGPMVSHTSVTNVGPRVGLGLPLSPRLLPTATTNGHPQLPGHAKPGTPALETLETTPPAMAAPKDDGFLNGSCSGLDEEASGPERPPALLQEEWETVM
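HEK-293-derived GP2 cells expressing PTHR1 and a GloSensor cAMP reporter, 3,000/well, plated overnight, given luciferin plus IBMX (each 0.5 mM as added) for 1 h at 37 °C, then compound for 1 h at 37 °C. Luminescence was read after 15 min at room temperature.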
Numbers without * were called inactive; i = inactive; u = inconclusive; x = no result shown; [ ] = remark or other dose. Unless noted, calls come from the whole dose curve; as a rule, active = well fitted curve in the direction sought with a large enough effect; inconclusive = small, poorly fitted or top-dose-only effect, or another doubt; inactive = no such curve, though single readings can be large; an effect the other way counts as inactive or inconclusive.

SMILES	Abeta yeast res	LDHA block	FUS suppressor	aSyn rescue	TDP43 rescue	PTHR1 agonist
O=C(N/N=C/c1ccc([N+](=O)[O-])s1)c1ccncc1	i	7	i	-2%	-19%[0.397 µM]	i
CC(C)(C)SCCNC(=O)COc1ccc(Cl)cc1	i	4	i	23%	1%	i
CN(C(=O)CCc1cccs1)C1CCCCC1	x	-23	x	x	x	x
CCOCCCNC(=O)C1CCNCC1	x	0	x	x	x	x
O=C(Cc1ccc(Br)cc1)c1ccc(O)cc1O	i	-2	i	-11%	u	-52%[57.5 µM]
CC(/C=N/Nc1nc(N2CCCCC2)nc(N2CCCCC2)n1)=C\c1ccccc1	i	3	i	-19%	-12%	9%[57.5 µM]
Cc1ccc(-c2ccc(CN3C(C)C(=O)N(Cc4cn(Cc5ccco5)nn4)CCS3(=O)=O)cc2)cc1 (stereo not given)	i	-11	u	u	u	i
CCCCCCN1C[C@@H](n2cc(COC(=O)c3ccccc3)nn2)[C@H](O)C[C@@H]1c1ccccc1	i	-9	i	25µM*	19%	-22%
COC(=O)c1ccc(Cl)c(NC(=O)CN(c2ccccc2)S(=O)(=O)N(C)C)c1	x	2	x	x	x	x
Cc1c2cnn(CC(=O)N3CCN(c4ccc(F)cc4)CC3)c(=O)c2c(C)n1Cc1ccc(F)cc1	i	4	i	x	-17%	-91%
N#C/C(=C/c1ccc(OCc2ccccc2C#N)c(Br)c1)c1ccccc1	x	11	x	x	x	x
Fc1ccc(-c2ccc(CNCC3CCNCC3)o2)cc1Cl	x	10	x	x	x	x
Cc1ncsc1CCOC(=O)C12CC3CC(CC(C3)C1)C2	i	0	i	-6%	20µM*	i
CCN=C(N/N=C/c1ccc([N+](=O)[O-])cc1)SC	i	-110*	i	6%	26%	-12%
CCOC(=O)NC(CNC(=O)CSc1ccccc1)CC(C)C (stereo not given)	x	-1	x	x	x	x
CCC1CCCN(C(=O)CCn2cnc3c2c(=O)n(C)c(=O)n3C)C1 (stereo not given)	x	5	x	x	x	x
Cc1cc(C)nc(NC(=O)c2ccc(C)c([N+](=O)[O-])c2)n1	i	-6	i	13%	0%	i
Cc1ccc2c(N)c(C)ccc2n1	x	69	x	x	x	x
Cc1cccc(N2CCN(C(=O)C3CCN(C(=O)c4cc5sccc5n4C)CC3)CC2)c1C	u	-2	u	x	35µM*	-94%
CSc1nc(N)nc(-c2cccs2)c1C#N	i	-8	i	8%	20µM*	-37%
O=C(Nc1ccc(F)c(Cl)c1)C1CCCCC1	i	-2	i	-3%	18µM*	-25%
O=C(Nc1c(F)cc(F)cc1Br)c1cc(-c2ccccc2)on1	i	0	i	5%	15%	-7%
CC(C)CC1C(=O)N(Cc2cn(CCC3OCCO3)nn2)CCS(=O)(=O)N1Cc1ccc(-c2ccc(Cl)c(Cl)c2)cc1 (stereo not given)	i	-3	u	u	28%	-53%
CN(C)c1ccc(/C=N\NC(=S)SCN2C(=O)C3CCC(C)(C2=O)C3(C)C)cc1 (stereo not given)	u	5	i	1%	13µM*	i
O=C(c1ccco1)N1CCN(c2ncnc3scc(-c4ccc(Cl)cc4)c23)CC1	i	1	i	4%	25µM*	i
SMILES	Abeta yeast res	LDHA block	FUS suppressor	aSyn rescue	TDP43 rescue	PTHR1 agonist
C=C(C)c1cccc(C(C)(C)NC(=O)Nc2ccc(C)cn2)c1	i	1	x	-2%	13µM*	-21%
COc1ccc(C(=O)NC(=S)NNC(=O)c2c(-c3ccccc3)noc2C)cc1OC	11µM*	-2	i	u	-14%[1.82 µM]	-4%
Cn1cccc1C(=O)N1CCN(c2cccc(C(F)(F)F)c2)CC1	i	9	i	3%	u	i
COc1cc2c(cc1OC)C(C)N(C(=O)c1sccc1C)CC2 (stereo not given)	i	1	i	-19%	u	i
COc1ccc(C=C(C(=O)c2ccccc2)C(=O)c2ccccc2)cc1	i	2	i	6%	14µM*	-36%
CC1=C(C(=O)N(C(C)C)C(C)C)CC(CC(=O)NCC2CCCCC2)C(=O)N1Cc1ccc(C(C)(C)C)cc1 (stereo not given)	x	x	u	x	37µM*	-56%
CCOc1ccc(Nc2oc(-c3ccccc3C)nc2C#N)cc1	x	-16	x	x	x	x
C=CCc1ccccc1OCC(O)CN1C(=O)c2ccccc2C1=O (stereo not given)	i	-1	i	17%	11µM*	-33%
O=S(=O)(Nc1ccccc1Sc1nncs1)C1=Cc2ccccc2CC1	x	7	x	x	x	x
COc1ccc(/C(O)=C/C(=O)C(=O)NNC(=O)C(O)(c2ccccc2)c2ccccc2)cc1	i	5	28µM*	8%	2%	i
COc1cccc2cc(C(=O)NCCc3c(C)[nH]c4ccc(C)cc34)c(=O)oc12	x	3	x	x	x	x
CC(C)c1ccc2oc(-c3ccc(N)cc3O)nc2c1	x	4	x	x	x	x
Cc1ccc(OCC(=O)N2CCN(c3nnc(-c4ccc(C)cc4)c4ccccc34)CC2)cc1	i	4	u	4%	u	-15%[57.5 µM]
CCc1ccsc1C(=O)N(CC#N)C1CC1	x	1	x	x	x	x
COc1ccc(C2=NN(C(C)=O)CC2c2cccc([N+](=O)[O-])c2)cc1 (stereo not given)	x	-4	i	11%	11µM*	i
COc1cc(/C=C(/C#N)C(=O)c2c(C)[nH]c3ccccc23)ccc1OCC#N	i	-7	i	-12%	5%	-33%
Cc1ccc(-n2c(SCC(=O)Nc3ccc4c(c3)OCCO4)nnc2N2CCOCC2)cc1	x	11	x	x	x	x
CCOc1cc(C)c(S(=O)(=O)N2CCCCC2)cc1C	u	-2	i	16µM*	u	-72%
Nc1nccnc1C(=O)NCCNc1ncc(C(F)(F)F)cc1Cl	x	4	x	x	x	x
CC1CCC/C(=C(\C#N)C(N)=S)C1 (stereo not given)	x	1	x	x	x	x
Nc1ccc(N2CCN(c3ccc(F)cc3)CC2)cc1	i	2	i	-3%	-12%	-18%
Cc1ccc(S(=O)(=O)N2CCSC2)cc1C	i	-6	0.89µM*	1%	-11%	i
CC1C(c2cccs2)=[N+]([O-])C(C)(c2ccc(Cl)cc2)N1O (stereo not given)	x	8	x	x	x	x
Cc1cc(Nc2ccc(Br)cc2)n2nc(-c3ccccc3C)nc2n1	i	-9	i	x	14µM*	-24%
O=C(NCCOc1ccccc1Cl)C(=O)c1c[nH]c2ccccc12	i	-5	i	1%	11µM*	-28%
S=C(NCCc1ccccc1)Nc1ccc(N2CCCCC2)cc1	8.9µM*	-6	i	-9%	30%	-8%
Cc1cc(Cl)n2c(nc3ccccc32)c1C#N	i	-1	i	-71%	3.2µM*	-38%
Cc1ccnc(N2C(=O)c3cccc4c([N+](=O)[O-])ccc(c34)C2=O)c1	i	29	i	-77%	-16%	-8%[57.5 µM]
CCOc1ccc(C(=O)NC(=S)N(Cc2ccccc2)Cc2ccccc2)cc1	i	-2	i	-5%	-5%	i
